Growth data for eight molecules are collected here from PubChem BioAssay (NCI).

About 83,000 compounds went through this panel and 20% of them were active in at least one assay; those are over-represented in the sample as a whole.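 Plates (96-well) were seeded with cells, treated with compound at one concentration, and incubated for 48 hours before percent growth was determined.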 Unmarked numbers belong to inactive results. Active and inactive are the calls of the source. Rule for the calls: active = growth percent below 10; inactive = the rest.

Common to all, as to test: NCI-60 one-dose screen, 48 h (100 = growth as untreated, 0 = no growth, -100 = all killed)
What all share (conditions): 10 µM unless noted

For assay [1], the system named is SK-MEL-2 melanoma.
For assay [2], the system named is EKVX NSCLC.
For assay [3], the system named is SN12C renal.
For assay [4], the system named is UO-31 renal.
Assay [5] relates to TK-10 renal.
Assay [6] deals with ACHN renal.
The subject of assay [7] is CAKI-1 renal.
Assay [8] has as its system A498 renal.
Assay [9] has as its system CCRF-CEM leukemia.
For assay [10], the system named is MOLT-4 leukemia.
Assay [11] has as its system SR leukemia.
The subject of assay [12] is OVCAR-8 ovarian.
Assay [13] relates to OVCAR-5 ovarian.
The test system of assay [14] is OVCAR-4 ovarian.
Assay [15] concerns SK-OV-3 ovarian.
Assay [16] deals with IGROV1 ovarian.
Assay [17] has as its system OVCAR-3 ovarian.
For assay [18], the system named is HS 578T breast.
Assay [19] has as its system NCI/ADR-RES ovarian.

With `Cc1ccc2sc3c(NCCCN)nc4ccccc4c3c(=O)c2c1`, the growth in assay [1] is 107%; in [2], 82.7%; in assay [3], 69.2%; in assay [4] it was 47.1%; in assay [5], 85.2%; in [6], 20.6%. Further, the growth in assay [7] was -6.43% (active); in assay [8], 44.6%; in assay [9], 5.2% (active); in [10], -30.6% (active); in assay [11], -31.8% (active); in [12], 38.3%. Also, the growth was 85.8% in [13]; 28% in [14]; 90.2% in assay [15]; 65.7% in assay [16]; 2.61% (active) in assay [17]; 59.8% in assay [18]. In addition, the growth in [19] was 39.4%.

Consider `O=C1c2cccc3cccc(c23)C(=O)N1Nc1nc(N2CCOCC2)nc(N2CCN(c3ccccc3)CC2)n1`, for which the growth was 59.9% in assay [1]; 50% in assay [2]; 64.8% in assay [3]; 29.9% in assay [4]; 96% in assay [5]; 41.2% in assay [6]. In addition, the growth in assay [7] was 41.2%; in assay [8] it was -3.12% (active); in [9] it was 56.9%; in [10] it was 42%; in [11] it was 23.7%; in [12], 71.6%. In addition, the growth in [13] was 83.8%; in [14], 79.9%; in assay [15] it was 54.8%; in assay [16], 32.9%; in assay [17] it was 11.2%; in assay [18], 42.9%. Besides, in [19], the growth was 37.8%.

`CCOC(=O)Nc1ccc(-c2nc(-c3cccc(OCCN4CCOCC4)c3)c(-c3ccnc(Br)c3)[nH]2)cc1`: the growth in [1] is 40.2%; in assay [2], 61.1%; in [3], 59.9%; in [4], 21.5%; in [5], 87.4%; in [6], 43.9%. Moreover, the growth in assay [7] is 51.3%; in assay [8], 49.9%; in assay [9], 26.4%; in assay [10], 7.57% (active); in assay [11] it was -12.9% (active); in assay [12] it was 43.8%. The growth was 66.9% in [13]; 52.7% in assay [14]; 80.8% in assay [15]; 63.6% in assay [16]; 48.6% in assay [17]; -16.4% (active) in assay [18]. Further, the growth in assay [19] is 60.7%.

`Cc1ccc2c(n1)C(=O)C(Cl)=C(Nc1ccccc1C(C)C)C2=O`: the growth in assay [1] was 64%; in assay [2] it was 95.8%; in assay [3] it was 23.7%; in [4] it was 57%; in [5], 165%; in assay [6] it was 49.2%. The growth in assay [7] is 35%; in assay [8] it was 99.7%; in assay [9], 35.7%; in assay [10], 31.9%; in assay [11] it was 33.4%; in [12], 67.5%. In addition, the growth in assay [13] was 85.9%; in [14], 28.4%; in [15], 79.7%; in assay [16] it was 63.9%; in assay [17], -3.79% (active); in assay [18], 100%. The growth in [19] was 85.8%.

For the molecule `CCCCCCCCCCCCCCCCCCOc1ccccc1CCCOP(=O)(O)OCC[N+](C)(C)C`, the growth in assay [1] is 102%; in [2] it was 74.1%; in assay [3], 60.9%; in [4] it was 68.5%; in assay [5], 1.65% (active); in assay [6], 84.5%. Moreover, the growth is 43.4% in assay [7]; 54.1% in assay [8]; 34% in [9]; 33.7% in assay [10]; 11.4% in assay [11]; 64.8% in assay [12]. Also, the growth was 75.6% in [13]; 89.9% in [14]; 85% in assay [15]; 15.5% in assay [16]; 84.5% in [17]; 93.5% in [18]. In addition, the growth in assay [19] was 95.4%.

Consider `CNC(=O)c1cc(-n2ccc3cc(NC(=O)c4ccc(N5CCOCC5)c(C(F)(F)F)c4)ccc32)ccn1`, for which the growth was 91.1% in assay [1]; 83.9% in [2]; 64.3% in assay [3]; 50.2% in assay [4]; 86.8% in assay [5]; 61.5% in [6]. In addition, the growth in assay [7] is 63.6%; in [8] it was 25.9%; in assay [9], 30.1%; in assay [10] it was 34.6%; in [11] it was 24.8%; in assay [12] it was 27.7%. Moreover, the growth was 79.1% in [13]; 64.4% in assay [14]; 91.2% in [15]; 77.7% in [16]; 63.9% in [17]; 47.1% in [18]. Also, the growth in assay [19] was 45.7%.

Regarding `CC(C)OC(=O)Nc1ccc(-c2nc(-c3cccc(OCCN4CCOCC4)c3)c(-c3ccnc(Br)c3)[nH]2)cc1`, the growth in assay [1] is 32.5%; in [2], 50.3%; in [3], 57.6%; in assay [4], -15.9% (active); in assay [5], 68.1%; in assay [6] it was 28.4%. For the same molecule, the growth in assay [7] is 35.5%; in assay [8] it was -9.64% (active); in [9], 16.8%; in assay [10], 0.706% (active); in assay [11] it was -14.6% (active); in assay [12], 38.9%. Besides, the growth in assay [13] is 55.6%; in assay [14] it was 54%; in [15], 12.2%; in assay [16], 45.7%; in assay [17], 45.1%; in [18], -33% (active). Also, the growth in [19] was 57.1%.

Take `O=C1/C(=C/c2ccccc2[N+](=O)[O-])Oc2ccc(O)c(O)c21`: the growth in assay [1] was 43.1%; in [2], 63.9%; in assay [3], 31.1%; in assay [4] it was 28.7%; in assay [5], 80.4%; in assay [6], 17.7%. The growth in [7] was 15.1%; in [8] it was 65.7%; in assay [9], 8.79% (active); in assay [10], 18.1%; in assay [11] it was 36.1%; in [12] it was 25.5%. Besides, the growth in assay [13] is 48.8%; in [14], 47.9%; in assay [15] it was 93.1%; in assay [16] it was 48.5%; in assay [17], 35.1%; in assay [18] it was 21.1%. Moreover, in assay [19], the growth is 37.6%.
